Most compounds without a hit are left out; they make up all but 6.7% or so of the library.
Anthrax LF inh2: inhibitors of Bacillus anthracis lethal factor protease; multiplex microsphere protease cleavage assay, LF; inhibition, % at 10 µM; P15917; hit rate 0.12% among 360,000; AID 588501
GDH-TPI counter: counter-screen for M. tuberculosis FBA inhibitors: GDH-TPI coupled enzymes. GDH-TPI coupled enzyme counterscreen, NADH absorbance. inhibition, % at 4.8 µM. hit rate 1.2% among 360,000. AID 588335; in the data active means inhibition above about 30%
BoNT F protease: BoNT F light chain protease inhibition; hit rate 0.22% among 360,000; Multiplex microsphere protease cleavage assay, flow cytometry; inhibition, % at 10 µM; in the data active means inhibition above about 35%, passing the limit was not always enough; inconclusive means no clear call, values can overlap the other calls
BoNT-A LC inh2: BoNT A light chain protease inhibition; inhibition, % at 10 µM; multiplex microsphere protease substrate cleavage, flow cytometry; hit rate 0.17% among 360,000; AID 588499
Autofluor counter: counter-screen for toxin protease inhibitors: compound fluorescence; compound autofluorescence counterscreen, microsphere flow cytometry; active compounds read high; fluorescence intensity (test concentration not listed); hit rate 3.1% among 360,000; AID 624483; in the data active means fluorescence intensity above about 16000; inconclusive means no clear call, values can overlap the other calls
FBA Mtb inh: inhibitors of M. tuberculosis fructose-bisphosphate aldolase. P9WQA3. purified M. tuberculosis FBA, fluorescence read-out. inhibition, % at 1 µM. hit rate 2.3% among 360,000; in the data active means inhibition above about 27%
Target sequence (P9WQA3 whole entry, looked up): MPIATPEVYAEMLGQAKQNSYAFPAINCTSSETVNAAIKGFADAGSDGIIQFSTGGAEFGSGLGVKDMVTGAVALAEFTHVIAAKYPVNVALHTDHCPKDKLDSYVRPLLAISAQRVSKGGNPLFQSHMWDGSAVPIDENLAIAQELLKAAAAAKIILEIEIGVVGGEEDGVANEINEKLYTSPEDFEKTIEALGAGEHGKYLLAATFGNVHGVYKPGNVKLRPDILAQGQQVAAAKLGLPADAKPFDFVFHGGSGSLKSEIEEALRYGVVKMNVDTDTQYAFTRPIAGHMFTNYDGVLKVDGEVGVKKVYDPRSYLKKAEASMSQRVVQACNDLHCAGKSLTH
Of the large screens only hits and unclear results are named; the others gave an inactive call. Unless noted, no stated cut-off is given here; in the data, active means inhibition above about 30%; inconclusive means no clear call, values can overlap the other calls; inactive means below that.

O=C(NCc1ccco1)c1ccc(CS(=O)(=O)c2cccc(C(F)(F)F)c2)o1	Autofluor counter 22579
COc1ccccc1C(=O)NCCn1cc(SCC(=O)Nc2cc(C)on2)c2ccccc21	BoNT-A LC inh2 inconclusive, Autofluor counter 16999
CCCCn1c(O)c(C(CC)=NCc2cc(OC)cc(OC)c2)c(=O)[nH]c1=O	Autofluor counter 22230
COc1ccc(CCNC(=S)Nc2cccc(C)c2)cc1	none
COc1ccc(CC(=O)c2ccc(O)cc2O)cc1	GDH-TPI counter 43
COc1ccc(CN2C(=O)C(CC(=O)NCc3cccc4ccccc34)CC(C(=O)N(C)C)=C2C)cc1 (stereo not drawn)	none
CC(C)CN1C(=O)NC(NC(=O)c2ccco2)(C(F)(F)F)C1=O (stereo not drawn)	none
O=C(Cn1[nH]c(=O)c2ccccc2c1=O)NC1CCN(Cc2ccccc2)CC1	Autofluor counter 23670
O=C(COc1ccc2cc(-c3ccccc3)c(=O)oc2c1)NCC1CCC(C(=O)O)CC1 (stereo not drawn)	GDH-TPI counter 49, FBA Mtb inh active
CCN(CC)Cc1c[nH]c2ccccc12	none
O=C(NN=Cc1ccc(O)cc1)C(=O)NN=Cc1ccc(O)cc1	GDH-TPI counter 67.8
N#Cc1c(-c2ccccc2)nc(N2CCN(Cc3ccccc3)CC2)[nH]c1=O	none
Cc1ccc(C(=O)Nc2ccc(NC(=O)c3ccc(C)o3)cc2)o1	none
CCN1CCN(CC(=O)N2c3ccccc3CC2C)CC1 (stereo not drawn)	Autofluor counter 24267
CCc1nc2ccc(C(=O)NCc3ccc(OC)cc3)cn2c1N(CC)CCN(C)C	none
CCc1nccn1CCC(=O)NC1CC(C)(C)Cc2c1cnn2-c1ccc(OC)cc1 (stereo not drawn)	none
CN(C)c1ccc(/C=N/NC(=O)CCC(=O)NCc2ccccc2)cc1	GDH-TPI counter 32
COC1CCCCC1Nc1ccc(C)c(C)c1 (stereo not drawn)	none
CCOC(=O)c1nnn2c1nc(N1CCOCC1)c1ccccc12	none
C(=C\c1ccccc1)/C=N/n1cnnc1	Autofluor counter 24268
O=C(COc1cc(Cl)ccc1Cl)Nc1ccc2[nH]c(=O)[nH]c2c1	none
O=S(=O)(Cc1ccccc1)Nc1ccccc1	none
N#CC(C#N)=CNc1cccnc1	GDH-TPI counter 43
CCN(CC)c1ccc(/C=N/Nc2nc(C)cc(C)n2)cc1	none
CCOc1c(Cl)cc(C(=O)NCCN2CCCCC2)cc1Cl	Autofluor counter 22799
Cc1ccc(CSc2ncn(-c3ccccc3)n2)cc1	BoNT-A LC inh2 inconclusive, Autofluor counter 24543
C=CCNc1oc(-c2ccc(OCC)cc2)nc1C#N	BoNT-A LC inh2 inconclusive, FBA Mtb inh 129
C#CCSc1nnc(-c2ccc(O)cc2)o1	none
COc1ccccc1NC(=O)N1CCN(c2ccnc3cc(Cl)ccc23)CC1	none
C#CCNC(=O)C1=C[C@H](c2cn(C(C)=O)c3ccccc23)[C@@H](CCCO)[C@H](OCC)O1	none
Cn1ccnc1SCC(=O)c1c(N)n(C)c(=O)n(C)c1=O	none
Cc1cc2cc(CN(Cc3ccco3)S(=O)(=O)c3c(C)ccc4nsnc34)c(=O)[nH]c2cc1C	BoNT-A LC inh2 inconclusive, Autofluor counter 20470
O=C(Nc1ccccc1N1CCCC1)c1ccc2c(c1)OCO2	none
CC(=O)Oc1ccc2occ(/C=N/c3cc(=O)[nH]c(=S)[nH]3)c(=O)c2c1	GDH-TPI counter 39
Cc1cccc(Nc2nc(N)c([N+](=O)[O-])c(NCCO)n2)c1	BoNT F protease inconclusive
Cc1ccc2nc(NC(=O)COC(=O)c3ccncc3)sc2c1	none
Cc1cc(O)c2c(c1)C(=O)C13C(=C2O)C(=O)[C@H]2[C@@H](O)[C@@H]1[C@H]1[C@H](O)[C@@H]3C(=O)C3=C(O)c4c(O)cc(C)cc4C(=O)C312 (stereo partly drawn)	GDH-TPI counter 38.2
Cc1ccnc(N2C(=O)c3cccc4c([N+](=O)[O-])ccc(c34)C2=O)c1	GDH-TPI counter 33
Cc1ccccc1CS(=O)(=O)CC(O)CN1CCCC1=O (stereo not drawn)	FBA Mtb inh active
CCCCCCSc1cc(-c2nc3cnccn3c2NCCCC)ccc1OC	none
NC(=O)C[C@H]1NC(=O)[C@H](CCC(=O)O)NC(=O)c2cc([N+](=O)[O-])cc(I)c2NCCC[C@@H](C(N)=O)NC1=O	none
Cc1ccc(S(=O)(=O)NC2=NCN(CCN3CCOCC3)CN2)cc1	none
CCCCOC(=O)Oc1ccc2c(=O)c(Oc3cc(C)cc(C)c3)coc2c1	none
COc1cc2nc(C3CC3)n(NC(=O)c3ccc(F)cc3)c(=O)c2cc1OC	BoNT-A LC inh2 inconclusive, Autofluor counter 24457
COc1ccc2nc(-c3ccc(N)cc3)[nH]c2c1	FBA Mtb inh active
CN(C)c1ccc(-c2nnc(-c3ccccc3F)o2)cc1	GDH-TPI counter 33, BoNT F protease inconclusive
COc1cc(/C=C(/C#N)C(=O)c2c(C)[nH]c3ccccc23)ccc1OCC#N	GDH-TPI counter 38
CC1(C(=O)NCc2cccs2)Cc2c(-c3cccc(C(F)(F)F)c3)ccnc2O1 (stereo not drawn)	none
COc1cc2cc(Oc3ccc4ccc(=O)oc4c3)c(=O)oc2cc1O[C@@H]1O[C@H](CO)[C@@H](O)[C@H](O)[C@H]1O	none
CCCNC(=O)Cc1ncn[nH]1	Autofluor counter 20413
COc1cc(/C=N/NC(=O)c2cccnc2)ccc1OS(=O)(=O)c1ccc(F)cc1	Autofluor counter 20771
O=C(/C=C\c1cccs1)c1c(O)ccc2ccc(=O)oc12	GDH-TPI counter 36
Cc1cc(O)c2c(C)c(CC(=O)N3C[C@H]4C[C@@H](C3)c3cccc(=O)n3C4)c(=O)oc2c1	none
COc1cccc(OC)c1C(=O)Nc1nc(N)n(-c2ccccc2)n1	Autofluor counter 17413
COc1ccccc1Nc1nc(N)nc(CSC(=S)N2CC(C)CC(C)C2)n1 (stereo not drawn)	none
COc1cc(C2NC(=O)NC(O)(C(F)(F)F)C2C(C)=O)cc(OC)c1OC (stereo not drawn)	none
COc1ccc(/C=C/C(=O)NC(C)C)cc1Br	Autofluor counter 22011
COc1ccc(OC)c(Nc2nc(-c3cccc([N+](=O)[O-])c3)nc3ccccc23)c1	Autofluor counter 25968
CCCNC(=O)Cn1cnc2sc(C(=O)N3CCCC(C(=O)OCC)C3)c(C)c2c1=O (stereo not drawn)	none
Cc1ccc(C(=O)Oc2coc(CSc3nnc(NC(=O)C4CC4)s3)cc2=O)cc1C	BoNT-A LC inh2 34.3
C[C@]12CC[C@H](O)CC1=CC(=O)C1C2CC[C@]2(C)C(=O)[C@H](O)CC12 (stereo partly drawn)	none
Clc1ccc(-c2nnc(-c3ccccc3Cl)o2)cc1	Autofluor counter 17061
CC1(C(=O)Nc2ccccc2Br)CCN1C(=O)Cc1ccc(Cl)cc1Cl (stereo not drawn)	none
CCOCCCNC(=O)CCNC(=O)c1cc(OC)c(OC)c(OC)c1	Autofluor counter 20238
COCCCn1c(=N)c(C(=O)NCc2ccc3c(c2)OCO3)cc2c(=O)n3cccc(C)c3nc21	none
COc1ccc(N2COC3c4cccc5cccc(c45)C32)cc1 (stereo not drawn)	Autofluor counter 20787
CC(C)(C)OC(=O)NCCCCCc1nnc(SCc2c(F)cccc2Cl)o1	Anthrax LF inh2 inconclusive, BoNT F protease 58.7
Cc1cc(C)cc(C(=O)N2CC(C)OC(C)C2)c1 (stereo not drawn)	BoNT-A LC inh2 inconclusive, Autofluor counter 22829
Cn1cc([C@@H]2C[C@H]3CN(Cc4cccc(Cl)c4)C(=O)[C@]34CCCN24)c2ccccc21	Autofluor counter 17603
Cc1c(C)c2ccc(OCC(=O)N3CCN(Cc4ccccc4)CC3)cc2oc1=O	none
O=Cc1ccc(O)c(O)c1	none
O=C(O)c1ccccc1OCCN1CCCC1=O	none

Assay outcomes deposited in PubChem BioAssay by several laboratories.
